We go through 13 compounds from PubChem BioAssay (NCATS).

The target of assay [1] is Lysosomal acid glucosylceramidase (Homo sapiens) (UniProt P04062). In words: Glucocerebrosidase-p2 (AID 348; in the data active means potency below about 10 µM; further: potency means the concentration at half of the fitted maximal effect). As to conditions: purified GBA, blue fluorogenic substrate, 40 min. Summed up: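 Compounds titrated from 0.6 nM upwards against 0.2 nM enzyme in pH 5.9 citric acid/KH2PO4, taurocholate, tween-20; blue fluorogenic substrate 80 uM, 40 min room temperature, stopped and read Ex 365/Em 440 for AC50.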

Assay [2] can be described thus: AP1 Signaling Pathway (AID 357).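 Further: ME-180 reporter cells stimulated with EGF at its EC50 level; on the % scale 0 is the no-effect control and ±100 the full control effect.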 As to conditions: ME-180 AP-1-bla reporter, EGF-induced, beta-lactamase ratio, 5 h; at 7.69 µM (top of the series) unless noted. A digest of the protocol: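 Modulation of EGF-driven AP-1 transcription was assessed with a beta-lactamase reporter in ME-180 cells. Compound and EC50 EGF were co-incubated 5 hours at 37 °C before 2.5-hour CCF4 loading at room temperature and dual-emission reading.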

Assay [3] is described as follows: NFAT Signaling Pathway (AID 444).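 Further: carbachol stimulus at about its EC50 of 1 µM final; on the % scale 0 is the no-effect control and ±100 the full control effect.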 Conditions: Jurkat NFAT-bla M1, carbachol, beta-lactamase ratio, 5 h; at 7.69 µM (top of the series) unless noted. A digest of the protocol: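 Jurkat cells with NFAT-driven β-lactamase reporter and co-expressed M1 receptor, stimulated with carbachol (final 1 uM, ~EC50), compound titration, 5 h at 37 °C. CCF4 loaded 1 h at RT; 460/530 nm ratio gave %activity and AC50.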

The nature of assay [4]: Stat Signaling Pathway (AID 446).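 Further: ME-180 cervical cancer cells given 40 pM IL-6 alongside compound; SIE-controlled beta-lactamase reporter measured as 460/530 nm FRET emission ratio; on the % scale 0 is the no-effect control and ±100 the full control effect.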 Conditions: ME-180 SIE beta-lactamase reporter, IL-6 stimulated, 5 h; at 7.69 µM (top of the series) unless noted. A digest of the protocol: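 ME-180 cells carrying a SIE-driven beta-lactamase reporter are stimulated with 40 pM IL-6 for 5 h at 37C in the presence of compound. The 460/530 nm FRET substrate ratio is read after 2.5 h at RT. Data are normalised to 300 pM IL-6 and to 125 nM JAK inhibitor controls.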

Assay [5] addresses Glucocorticoid receptor (Homo sapiens) (UniProt P04150). In words: GR-GFP Redistribution (AID 450;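 active means compounds whose dose series gives a full or clear partial fitted curve of increased nuclear translocation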; further: potency means the concentration at half of the fitted maximal effect). Conditions: U2OS GR-GFP nuclear translocation, laser cytometry, 2 h.
The target is the same in assay [6]. As to the kind of experiment: GR-EFC Redistribution (AID 451; calls by dose curve; further: potency means the concentration at half of the fitted maximal effect). As to conditions: CHO-K1 GR-EFC translocation, beta-gal luminescence, 2 h. Summed up: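 CHO-K1 cells expressing nuclear EA and GR-ED fragments of b-gal; compounds titrated up to 46 uM final, 2 h at 37 C. GR nuclear translocation read as complemented b-gal luminescence after 1 h RT detection.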
Assay [7] has as its target Mitogen-activated protein kinase 10 (Mus musculus) (UniProt Q61831). In words: JNK3 AlphaScreen Assay (AID 530).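 Further: kinase came from lysate of stimulated human HepG2 cells; signal reports phosphorylation of biotinylated GST-cJun 1-79 at Ser73 with 10 µM ATP; on the % scale 0 is the no-effect control and ±100 the full control effect.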 Conditions: JNK3 lysate, c-Jun phosphorylation; series mostly up to 11.4 µM. Summed up: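 Pre-activated (IL-1β/TNFα) JNK3 in HepG2 lysates phosphorylates biotin-GST-cJun(1-79), 10 uM ATP; anti-phospho-cJun(Ser73) AlphaScreen read at room temperature, pH 7.6 Tris buffer. Compounds pre-incubated 15 min as titrations.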
In general terms: Alpha assays give light when donor and acceptor beads are brought close together.

In assay [8] the target is 3',5'-cyclic-AMP phosphodiesterase 4B (Homo sapiens) (UniProt Q07343). In words: qHTS Assay for Inhibitors of PDE-IV (AID 607; active means well fitted activation curve with a large enough effect in the main read-out, with a control signal flat, not every such curve was filed as active; further: % of control where 0% means no effect). As to conditions: HEK293 ACTOne CNG channel cells, membrane potential fluorescence; series mostly up to 22.9 µM. Summed up:
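HEK293 ACTOne cells with CNG channel (1000/well), endogenous PDE4; membrane potential dye, compounds up to 22.9 uM final. Fluorescence Ex 535/Em 590; RO 20-1724 (100 uM final) as reference.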

Assay [9] concerns the target Cytochrome P450 2C9 (Homo sapiens) (UniProt P11712). As to the kind of experiment: qHTS Assay for Inhibitors and Substrates of Cytochrome P450 2C9 (AID 883; active means well fitted curve in the direction sought with a large enough effect; an effect the other way counts as inactive or inconclusive; further: nearly all actives have a fitted effect of over 60% in size; further: potency means the concentration at half of the fitted maximal effect). Conditions: recombinant CYP2C9, luciferin-H luminescence, 60 min; series mostly up to 11.4 µM. Summed up:
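10nM CYP2C9 + 100uM Luciferin-H (=KM), 25mM KPO4; cpd 10 min 37C; NADPH regen, 60 min 37C; stop/detect with P450 Glo-Buffer 20 min; luminescence. Norm. to 57uM sulphaphenazole as full inhibition.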

The target of assay [10] is Cytochrome P450 2C19 (Homo sapiens) (UniProt P33261). In words: qHTS Assay for Inhibitors and Substrates of Cytochrome P450 2C19 (AID 899; active means well fitted curve in the direction sought with a large enough effect; an effect the other way counts as inactive or inconclusive; further: nearly all actives have a fitted effect of over 60% in size; further: potency means the concentration at half of the fitted maximal effect). Conditions: recombinant CYP2C19, luciferin-H EGE luminescence; series mostly up to 11.4 µM. Summed up: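 Luminescent read-out of luciferin formed from Luciferin-H EGE (10uM, equal to KM). Enzyme 5nM in 50mM KPO4; compound added, 10 min at 37C, then NADPH regenerating system for 60 min at 37C. Full inhibition defined by 57uM ketoconazole.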
A general note: Quantitative high-throughput screening tests each substance at several concentrations.

The target in assay [11] is Cytochrome P450 3A4 (Homo sapiens) (UniProt P08684). As to the kind of experiment: qHTS Assay for Activators of Cytochrome P450 3A4 (AID 885; active means well fitted curve in the direction sought with a large enough effect; an effect the other way counts as inactive or inconclusive; further: nearly all actives have a fitted effect of over 65% in size). Conditions: recombinant CYP3A4, Luciferin-PPXE luminescence, 60 min; series mostly up to 11.4 µM. Summed up:
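Human CYP3A4 (20 nM) with Luciferin-PPXE at 25 uM (its KM) in 200 mM KPO4; 10 min compound preincubation, then NADPH regeneration and 60 min reaction at RT. Luciferin read by luminescence; normalized to 57 uM ketoconazole full inhibition.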

Assay [12] has the same target. In words: qHTS Assay for Inhibitors and Substrates of Cytochrome P450 3A4 (AID 884; active means well fitted curve in the direction sought with a large enough effect; an effect the other way counts as inactive or inconclusive; further: on the % scale 0 is the no-effect control and ±100 the full control effect; nearly all actives have a fitted effect of over 50% in size). As to conditions: recombinant CYP3A4, Luciferin-PPXE luminescence; series mostly up to 57.1 µM. Summed up:
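20 nM human CYP3A4 with 25 uM Luciferin-PPXE (at KM) in 200 mM KPO4, preincubated 10 min with compound; NADPH regeneration started a 60 min RT reaction. Luciferin detected by luminescence, normalized to 57 uM ketoconazole as full inhibition.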

For assay [13], the target named is Cytochrome P450 2D6 (Homo sapiens) (UniProt P10635). In words: qHTS Assay for Inhibitors and Substrates of Cytochrome P450 2D6 (AID 891; active means well fitted curve in the direction sought with a large enough effect; an effect the other way counts as inactive or inconclusive;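 further: luciferin methyl ether substrate demethylated by CYP2D6 with NADPH regeneration; on the % scale 0 is the no-effect control and ±100 the full control effect; nearly all actives have a fitted effect of over 60% in size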). Conditions: recombinant CYP2D6, luciferin-ME EGE luminescence; series mostly up to 11.4 µM. Summed up:
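Human CYP2D6 (5 nM) with 30 uM Luciferin-ME EGE (at Km) in 100 mM KPO4, compound preincubated 10 min, then NADPH regeneration system for 60 min at room temperature. Luciferin read by luminescence; normalized to 1.43 uM quinidine.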

A number with no mark means an inactive call. Records with an inconclusive call do not appear. Calls of active or inactive are those of the source. Unless noted, the call rests on the fitted dose curve; in most records, active means well fitted curve in either direction with a large enough effect (not every such curve was filed as active); inconclusive means small, poorly fitted or top-dose-only effect, or another doubt; inactive means flat fitted curve, though single readings scatter.

Chain of 3',5'-cyclic-AMP phosphodiesterase 4B (Homo sapiens) (Q07343 whole entry, looked up): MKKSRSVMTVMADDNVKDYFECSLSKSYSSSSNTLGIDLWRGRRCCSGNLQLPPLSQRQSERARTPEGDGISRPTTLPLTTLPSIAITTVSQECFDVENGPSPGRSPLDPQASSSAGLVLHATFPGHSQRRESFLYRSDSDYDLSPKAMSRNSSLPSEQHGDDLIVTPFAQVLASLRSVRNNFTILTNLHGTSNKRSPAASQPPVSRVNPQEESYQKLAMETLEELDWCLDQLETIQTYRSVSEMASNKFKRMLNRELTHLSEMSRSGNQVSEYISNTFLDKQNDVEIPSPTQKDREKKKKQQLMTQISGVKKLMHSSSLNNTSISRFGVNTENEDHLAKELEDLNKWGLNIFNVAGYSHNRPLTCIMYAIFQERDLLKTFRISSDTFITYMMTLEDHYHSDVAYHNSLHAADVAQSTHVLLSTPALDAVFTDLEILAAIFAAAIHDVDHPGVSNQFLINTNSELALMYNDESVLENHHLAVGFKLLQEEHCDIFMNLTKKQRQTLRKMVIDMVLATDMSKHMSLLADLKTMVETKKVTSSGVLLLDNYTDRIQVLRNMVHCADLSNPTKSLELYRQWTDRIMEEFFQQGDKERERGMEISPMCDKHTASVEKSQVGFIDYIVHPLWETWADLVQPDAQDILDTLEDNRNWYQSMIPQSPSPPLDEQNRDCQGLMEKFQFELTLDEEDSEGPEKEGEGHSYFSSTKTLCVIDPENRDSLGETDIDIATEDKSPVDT
Chain of Cytochrome P450 2C9 (Homo sapiens) (P11712 whole entry, looked up): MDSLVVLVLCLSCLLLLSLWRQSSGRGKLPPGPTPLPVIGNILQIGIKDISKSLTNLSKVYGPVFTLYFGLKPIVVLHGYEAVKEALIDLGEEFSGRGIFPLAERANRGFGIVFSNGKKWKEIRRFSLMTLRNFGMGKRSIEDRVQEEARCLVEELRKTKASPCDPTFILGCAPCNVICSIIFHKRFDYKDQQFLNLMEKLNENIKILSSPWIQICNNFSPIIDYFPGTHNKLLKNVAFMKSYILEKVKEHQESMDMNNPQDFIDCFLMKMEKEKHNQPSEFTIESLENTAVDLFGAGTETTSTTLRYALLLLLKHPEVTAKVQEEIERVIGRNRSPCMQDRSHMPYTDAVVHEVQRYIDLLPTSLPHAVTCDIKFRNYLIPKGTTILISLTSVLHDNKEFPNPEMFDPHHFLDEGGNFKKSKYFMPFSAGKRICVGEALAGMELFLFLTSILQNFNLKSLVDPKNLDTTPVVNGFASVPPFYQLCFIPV
Chain of Glucocorticoid receptor (Homo sapiens) (P04150 whole entry, looked up, the tested form may be a part): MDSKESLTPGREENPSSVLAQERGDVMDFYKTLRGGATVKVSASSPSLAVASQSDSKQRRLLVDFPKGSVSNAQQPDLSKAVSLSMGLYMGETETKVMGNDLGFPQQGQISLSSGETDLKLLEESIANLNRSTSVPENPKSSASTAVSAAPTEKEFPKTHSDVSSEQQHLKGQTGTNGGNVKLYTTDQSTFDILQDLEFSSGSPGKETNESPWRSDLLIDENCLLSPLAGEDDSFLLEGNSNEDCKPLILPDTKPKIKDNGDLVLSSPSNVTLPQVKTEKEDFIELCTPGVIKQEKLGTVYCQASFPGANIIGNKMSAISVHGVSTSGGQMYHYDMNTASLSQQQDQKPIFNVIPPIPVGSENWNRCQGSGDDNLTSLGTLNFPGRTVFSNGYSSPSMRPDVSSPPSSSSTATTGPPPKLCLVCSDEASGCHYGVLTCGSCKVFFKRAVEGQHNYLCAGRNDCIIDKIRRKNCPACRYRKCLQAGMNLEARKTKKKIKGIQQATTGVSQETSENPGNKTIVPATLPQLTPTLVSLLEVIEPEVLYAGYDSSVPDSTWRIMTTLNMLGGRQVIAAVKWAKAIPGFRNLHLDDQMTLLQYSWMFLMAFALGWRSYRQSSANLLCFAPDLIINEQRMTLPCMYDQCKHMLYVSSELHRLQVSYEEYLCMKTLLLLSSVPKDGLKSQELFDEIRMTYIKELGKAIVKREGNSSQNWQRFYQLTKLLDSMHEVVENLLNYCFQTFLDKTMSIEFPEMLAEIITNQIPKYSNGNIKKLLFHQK
Chain of Lysosomal acid glucosylceramidase (Homo sapiens) (P04062 whole entry, looked up): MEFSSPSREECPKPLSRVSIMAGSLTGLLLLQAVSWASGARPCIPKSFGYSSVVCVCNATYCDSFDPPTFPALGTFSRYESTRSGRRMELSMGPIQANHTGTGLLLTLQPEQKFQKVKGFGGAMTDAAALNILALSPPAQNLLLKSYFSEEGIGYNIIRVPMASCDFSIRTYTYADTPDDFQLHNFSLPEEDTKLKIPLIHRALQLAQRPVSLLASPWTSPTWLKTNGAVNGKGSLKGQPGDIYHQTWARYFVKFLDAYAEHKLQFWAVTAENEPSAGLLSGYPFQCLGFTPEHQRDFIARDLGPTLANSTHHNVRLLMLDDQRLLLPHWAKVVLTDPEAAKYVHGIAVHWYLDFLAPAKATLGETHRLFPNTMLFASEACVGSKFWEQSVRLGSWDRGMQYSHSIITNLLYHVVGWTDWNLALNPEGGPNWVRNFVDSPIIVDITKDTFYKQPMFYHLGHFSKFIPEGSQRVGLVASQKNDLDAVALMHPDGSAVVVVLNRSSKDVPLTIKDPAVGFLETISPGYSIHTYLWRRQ
Chain of Cytochrome P450 3A4 (Homo sapiens) (P08684 whole entry, looked up): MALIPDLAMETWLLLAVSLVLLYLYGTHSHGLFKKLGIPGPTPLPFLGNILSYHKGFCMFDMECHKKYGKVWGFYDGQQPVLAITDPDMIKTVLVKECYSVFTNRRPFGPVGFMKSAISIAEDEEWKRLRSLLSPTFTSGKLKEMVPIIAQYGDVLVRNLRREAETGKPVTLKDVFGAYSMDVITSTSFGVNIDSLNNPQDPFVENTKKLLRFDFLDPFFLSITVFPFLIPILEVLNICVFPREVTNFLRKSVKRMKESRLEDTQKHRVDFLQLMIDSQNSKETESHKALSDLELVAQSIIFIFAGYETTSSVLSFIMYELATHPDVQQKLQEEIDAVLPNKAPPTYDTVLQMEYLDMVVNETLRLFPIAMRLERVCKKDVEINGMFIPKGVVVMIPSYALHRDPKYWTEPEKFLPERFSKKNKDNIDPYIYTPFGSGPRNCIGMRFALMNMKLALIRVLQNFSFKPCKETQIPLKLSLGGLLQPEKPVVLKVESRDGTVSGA
Chain of Cytochrome P450 2C19 (Homo sapiens) (P33261 whole entry, looked up): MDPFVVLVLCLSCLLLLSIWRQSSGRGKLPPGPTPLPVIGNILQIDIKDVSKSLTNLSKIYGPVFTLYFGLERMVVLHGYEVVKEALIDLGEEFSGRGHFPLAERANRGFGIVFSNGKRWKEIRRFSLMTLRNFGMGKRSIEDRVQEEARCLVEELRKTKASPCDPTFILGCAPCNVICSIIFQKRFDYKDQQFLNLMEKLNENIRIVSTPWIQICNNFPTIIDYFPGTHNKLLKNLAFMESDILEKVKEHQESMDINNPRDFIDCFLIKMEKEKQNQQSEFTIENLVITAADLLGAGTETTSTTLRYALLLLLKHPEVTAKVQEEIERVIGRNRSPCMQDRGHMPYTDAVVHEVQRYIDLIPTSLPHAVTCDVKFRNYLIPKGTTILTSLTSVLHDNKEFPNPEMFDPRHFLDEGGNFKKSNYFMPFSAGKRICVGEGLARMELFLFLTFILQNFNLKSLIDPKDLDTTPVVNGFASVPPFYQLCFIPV
Chain of Cytochrome P450 2D6 (Homo sapiens) (P10635 whole entry, looked up): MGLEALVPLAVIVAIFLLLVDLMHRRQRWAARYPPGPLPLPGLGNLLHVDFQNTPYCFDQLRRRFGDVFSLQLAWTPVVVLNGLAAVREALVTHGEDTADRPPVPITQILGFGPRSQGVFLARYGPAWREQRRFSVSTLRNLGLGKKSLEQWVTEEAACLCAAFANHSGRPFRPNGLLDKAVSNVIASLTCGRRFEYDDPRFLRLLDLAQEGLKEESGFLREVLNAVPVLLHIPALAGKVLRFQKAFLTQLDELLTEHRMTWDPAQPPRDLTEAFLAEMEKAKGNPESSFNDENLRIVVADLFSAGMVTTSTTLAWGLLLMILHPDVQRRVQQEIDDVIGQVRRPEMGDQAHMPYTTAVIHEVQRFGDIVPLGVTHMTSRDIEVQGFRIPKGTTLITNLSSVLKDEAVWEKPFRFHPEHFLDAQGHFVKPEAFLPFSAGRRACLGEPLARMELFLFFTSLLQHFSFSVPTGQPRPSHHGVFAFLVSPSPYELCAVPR

For `CN(C)CN1CSC(=S)N(CN(C)C)C1`, the Potency is over 11.4 µM in [1]; over 46 µM in assay [5]; over 9.22 µM in [6]; 3.16 µM (active) in [9]; 3.16 µM (active) in [10]. Besides, the activity change, negative = inhibition is -2.13% in assay [2] and 1.69% in [3]. Also, the activity, negative = inhibition in assay [4] is 0.0184%. Moreover, the Potency result in [7] and in assay [8] was “inactive” throughout.
Turning to `O=C1c2cccc([N+](=O)[O-])c2C(=O)N1c1ncn[nH]1`, the figures for the Potency in assay [1], in assay [5] and in assay [6] were over 11.4 µM, over 46 µM and over 9.22 µM, respectively. Besides, the values for the activity change, negative = inhibition in assay [2] and in assay [3] were -5.78% and 7.45%, respectively. For the same compound, the activity, negative = inhibition in assay [4] was 4.03%. The Potency entry in assay [7], in assay [8], in assay [9], in assay [11] and in [10] was “inactive” in each case.
Consider `O=[N+]([O-])c1ccc2c(c1)c(S(=O)(=O)O)cc1nonc12`, for which the values for the Potency in assay [1], in assay [5] and in [6] were over 11.4 µM, over 46 µM and over 9.22 µM, respectively. Besides, the activity change, negative = inhibition in assay [2] was -3.17%; in assay [3], 6.23%. Besides, in [4], the activity, negative = inhibition was 19.1%. Further, the Potency result in assay [7] and in assay [8] was “inactive” each time.
Regarding `FC(F)(F)c1nc2nc(Cl)c(Cl)nc2n1CCCN1CCOCC1`, the Potency is over 11.4 µM in assay [1], over 46 µM in assay [5], over 9.22 µM in [6] and 2.51 µM (active) in [9]. Moreover, the activity change, negative = inhibition in assay [2] is 9.81%; in [3], -3.79%. Besides, the activity, negative = inhibition in [4] was 2.08%. Moreover, the Potency result in [7] and in assay [8] was “inactive” in each case.
On to `CC(C)C1=C[C@@]23CC[C@@H]4[C@](C)(CCC[C@@]4(C)C(=O)O)[C@@H]2C[C@@H]1[C@@H](C(=O)O)[C@@H]3C(=O)O`, for which the Potency in assay [1] is over 11.4 µM; in assay [5], over 46 µM; in [6] it was over 9.22 µM. The activity change, negative = inhibition in [2] is 1.99%; in assay [3], 4.67%. Besides, in assay [4], the activity, negative = inhibition was 5.23%. For the same compound, the Potency entry in [7] and in [8] was “inactive” in each case.
For `O=C(O)CN(CC(=O)O)c1ccccc1`, the results for the Potency in assay [1], in assay [5] and in assay [6] were over 11.4 µM, over 46 µM and over 9.22 µM, respectively. For the same compound, the activity change, negative = inhibition was 7.7% in [2] and 8.14% in assay [3]. Besides, in assay [4], the activity, negative = inhibition is 13.6%. For the same compound, the Potency entry in [7] and in [8] was “inactive” in each case.
`C=C(C)CN(CC#N)CC(=C)C`: the Potency in assay [1] is over 11.4 µM; in assay [5], over 46 µM; in assay [6], over 9.22 µM. In addition, the values for the activity change, negative = inhibition in assay [2] and in [3] were 2.17% and 9.57%, respectively. In assay [4], the activity, negative = inhibition was 16.5%. Also, the Potency entry in assay [7] and in [8] was “inactive” throughout.
Turning to `O=c1[nH]c(SCc2ccccc2[N+](=O)[O-])nc2nc[nH]c12`, the values for the Potency in [1], in assay [5] and in assay [6] were over 11.4 µM, over 46 µM and over 9.22 µM, respectively. For the same compound, the activity change, negative = inhibition in assay [2] is 9.58%; in [3], 13.2%; in assay [12] it was -21.6% [at 11.4 µM]. In assay [4], the activity, negative = inhibition is 10.1%. Further, the Potency entry in [7], in [8] and in [11] was “inactive” in each case.
Turning to `CC(C)(C)c1ccc(-c2nnc(SCc3ccc(Cl)cc3)n2-c2cccc(C(F)(F)F)c2)cc1`, the Potency in [1] is over 11.4 µM; in assay [5], over 46 µM; in assay [6], over 9.22 µM. For the same compound, the results for the activity change, negative = inhibition in assay [2] and in assay [3] were 5.08% and -23.1%, respectively. In addition, the activity, negative = inhibition in [4] was 3.24%. Moreover, the Potency entry in assay [7], in [8] and in [11] was “inactive” in each case.
Consider `NCCOC[C@H](N)C(=O)O`, for which the Potency in [1] is over 11.4 µM; in assay [5], over 46 µM; in assay [6], over 9.22 µM. The activity change, negative = inhibition was 3.26% in assay [2] and 11.6% in [3]. The activity, negative = inhibition in assay [4] is -1.46%. Besides, the Potency result in assay [7] and in assay [8] was “inactive” each time.
On to `Nc1nc(N)nc(CCCCc2nc(N)nc(N)n2)n1`, for which the Potency in assay [1] is over 11.4 µM; in assay [5], over 46 µM; in assay [6] it was over 9.22 µM. The activity change, negative = inhibition was 4.24% in assay [2] and 12.4% in assay [3]. The activity, negative = inhibition in assay [4] was -0.633%. For the same compound, the Potency result in assay [7], in assay [8], in assay [9], in assay [13] and in assay [10] was “inactive” throughout.
For the compound `Nc1nc(N)nc(CC(=O)O)n1`, the Potency in assay [1] is over 11.4 µM; in assay [5], over 46 µM; in assay [6], over 9.22 µM. Moreover, the activity change, negative = inhibition in assay [2] was 5.1%; in assay [3], 15.8%. For the same compound, the activity, negative = inhibition in [4] is 0.411%. Moreover, the Potency result in assay [7] and in [8] was “inactive” in each case.
As for `C[C@@H](C(=O)O)/C(=C/c1ccc2c(c1)OCO2)C(=O)O`, the Potency is over 11.4 µM in assay [1], over 46 µM in assay [5], over 9.22 µM in [6] and 2.51 µM (active) in assay [9]. For the same compound, the results for the activity change, negative = inhibition in assay [2] and in assay [3] were -12.8% and 1.64%, respectively. Also, the activity, negative = inhibition in [4] is -5.22%. Moreover, the Potency result in assay [7], in assay [8] and in [11] was “inactive” throughout.
